Experimental data from article PMC12136788.
Positions count from the first letter of the chain named. Whole data set: some 24,000 sequences, median “enrichment r” near 0.99, cut for the highest 2% near 3.7. The entries come from a sample that favours the highest values as a whole.

T1: UNK ZnF1-3 (human, UniProt Q9C0B0 31-174)
T1 sequence: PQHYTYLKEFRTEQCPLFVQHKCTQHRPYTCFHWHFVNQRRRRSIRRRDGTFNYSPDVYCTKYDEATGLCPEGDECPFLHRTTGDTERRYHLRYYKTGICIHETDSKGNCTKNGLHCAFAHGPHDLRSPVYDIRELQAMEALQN

B1: chr11:6247107:6247108:+_ENSMUSG00000020456_ENSMUST00000003461|mus_mus|FALSE|FALSE (ssRNA)
RNA: GGGAGUUCUACAGUCCGACGAUCAAACAUAGGUUCGUCCAUCUCAUUGUGGCCAUUUCGUCGAUAACACACCAGAUCAACUACAACAUCCUUGUGGAAGGUGUUUCUCCACUCAGCUGCCACCUUGCAUACAUACAUGACAGCCAACAGAGGAUUGAGCAUCA
B2: chr15:76911001:76911002:-_ENSMUSG00000033565_ENSMUST00000166610|mus_hu|motif|central (ssRNA)
RNA: GGGAGUUCUACAGUCCGACGAUCAAGAGCAUGACAAAAUAAAAACACACAAAUUUACGUCUGAUGUUCACCUUGCCCACGGUUUUUUUUUCCUAUCUUAAAACAGUGCAAACAGGUAACUUAUGCUUUUAAAACACCACGACCCAACAGAGGAUUGAGCAUCA
B3: chr17:17165348:17165349:-_ENSG00000141030_ENST00000268717|hu_mus|motif|central (ssRNA)
RNA: GGGAGUUCUACAGUCCGACGAUCUAUUUGAGAGGUGUAUUUAGGCAGCUGUUGUACUUUGCCAAGUAAUAUCAAAGACACGGGAAUAUACUUUUUAUAUGAUUCCAACAUGAUAUGGCUGACGGCCAUGGCAGGAGUAGUUAUCAACAGAGGAUUGAGCAUCA
B4: chr8:74858975:74858976:-_ENSG00000154582_ENST00000284811|hu_mus|hu_hu_hu_mus_True|8_48 (ssRNA)
RNA: GGGAGUUCUACAGUCCGACGAUCGACCUUGUAGGUAAAAUACAUGCACACUUUUGAUAGCACAUGUGAGGGGAUCUCUCUAAAAUUGACCUCAUUGGUUUCAUUCUCAGCAAACUGACCUGGACCACUCAACAUGGCCUUUAUCAACAGAGGAUUGAGCAUCA
B5: chr2:48026839:48026840:+_ENSG00000116062_ENST00000540021|hu_hu|hu_hu_hu_mus_False|48_88 (ssRNA)
RNA: GGGAGUUCUACAGUCCGACGAUCAUAGUGAGCCACUAGCGUCCUAAAUCUCGAACAGUGGCGGUCAUCCGAAAACUGGCCGAUGAAAAACUUUCCCAGUGAAGUGUCCACAAAGCAAACACCAUACACACGAGUGUGACCAGACAACAGAGGAUUGAGCAUCA
B6: chr11:86535762:86535763:-_ENSMUSG00000047126_ENSMUST00000103186|mus_hu|FALSE|FALSE (ssRNA)
RNA: GGGAGUUCUACAGUCCGACGAUCUGCAAAGCACUGAAUGACUUUAUUUGGGACGUUAGCCCUUAGGUACACACUAAGUGCCAAUGUAGGGUCCACAGAUUUCACAAGAUCACCCAGUUCUUCAGAACAUUCCAGCUUAUCUUCCAACAGAGGAUUGAGCAUCA
B7: chr7:118226368:118226369:-_ENSMUSG00000005610_ENSMUST00000162415|mus_hu|FALSE|FALSE (ssRNA)
RNA: GGGAGUUCUACAGUCCGACGAUCCAGCAGCUGCCACCGCAGCUGCCUCCUCAGGAUCCGGUCGUCGGGGAUAGGGAAGGGAGGGGAAAGGGGAACGGAAAACAAAAAAAAGGGGGAGGGAAGGGGGAGGAAGGAGUCGGGGACCAACAGAGGAUUGAGCAUCA
B8: chr19:8913615:8913616:-_ENSMUSG00000071658_ENSMUST00000096259|mus_hu|mus_mus_mus_hu_False|18_18 (ssRNA)
RNA: GGGAGUUCUACAGUCCGACGAUCAGGGUACCAAAACCUUCUGCCUGAAAUGGGUGCCCCACCCAGUAGGGAGUUGCAGCUGAAAGUAUCUGAUGCAGAAGCAGUGACUAUACGAAAGGUCACUAGAGGGGAGGGCCAGGCCAGCAACAGAGGAUUGAGCAUCA
B9: chr17:65740002:65740003:+_ENSG00000130935_ENST00000581375|hu_hu|hu_hu_hu_mus_False|98_108 (ssRNA)
RNA: GGGAGUUCUACAGUCCGACGAUCAACCCGUUCUUGCCUGGAUGAAGAACAGGAAGAUUCAUAUUAAAAAAAAUAUAUAUCCAUCAAGUUAGGUGUGGUGGCCACACCUUUACUCCCAGCACUUUGGGAGGUGGAUCUCUGAGUCAACAGAGGAUUGAGCAUCA
B10: chr18:43483763:43483764:-_ENSMUSG00000024501_ENSMUST00000121805|mus_hu|FALSE|FALSE (ssRNA)
RNA: GGGAGUUCUACAGUCCGACGAUCGCAGACUCUUUUACCUUAGUGGCCUGUCUGAUUGCAUGCAUGUAAAUGGGGGGAGGGGAGUCAAACAAAUCAAGGCUAUGCAUAAACAGAAAACAAAGCAAUAUUCGUAAAGCUAGGCAACAACAGAGGAUUGAGCAUCA
B11: chr16:2758876:2758877:+_ENSG00000167977_ENST00000301738|hu_hu|FALSE|FALSE (ssRNA)
RNA: GGGAGUUCUACAGUCCGACGAUCAAUUUUAGUGAAUUAAGUCUUAAUAUCUUUAAAUUAAAAAAACCACAAGCCUAUCUACUAUGUCAAGGUCAAAAAUCAAACAACGCUAAGCGGCCAGCAGCUCCCCAGAGAGGAUGCCCACAACAGAGGAUUGAGCAUCA
B12: chr1:10192443:10192444:+_ENSG00000130939_ENST00000377157|hu_hu|FALSE|FALSE (ssRNA)
RNA: GGGAGUUCUACAGUCCGACGAUCGACAGCCGCCAUGUAACUGAGAGCAGCCUCACGGGUUUCGCCAUUUAACAAAAUACUAUGCAGAAUCUUAAAAAGCUCUUGCCUUCCGAGCUCUAAGUAAUGCUGCAAUGAUUGGCUAACCAACAGAGGAUUGAGCAUCA
B13: chr7:90019433:90019434:+_ENSMUSG00000057706_ENSMUST00000082237|mus_hu|mus_mus_mus_hu_True|78_98 (ssRNA)
RNA: GGGAGUUCUACAGUCCGACGAUCAAAUAAUACAGUGUCUUUGCCAUUAAGGCCAUAUAAAAAUAAAAAGAUUUAACCCAGCUACAAAAAAGUUCACUGAACUUAAAUUAAAAUACUUGUAAACAUCUUUGCAAUAUGAAAUAUCAACAGAGGAUUGAGCAUCA
B14: 62932219_62936930_2744_CDS_ENSG00000061987_ENST00000546600|human|control|control (ssRNA)
RNA: GGGAGUUCUACAGUCCGACGAUCCAUAUUAACUAAACCAGUUUCUAACAAUUUGGCAACAGCAAAAAGAGAUGGUUCCUUAUUAUUUCCAUAGGCCAUAUCCAUUGCUUCUAGAGACAAGGAGCAAAGUGCAUUUAUUAAAUGCAACAGAGGAUUGAGCAUCA
B15: chr7:90019433:90019434:+_ENSMUSG00000057706_ENSMUST00000082237|mus_hu|motif|central (ssRNA)
RNA: B13 RNA with C38U, U39C, G42U, C43G, A45C, U46A, U57C, A58U, U82G, A83G
B16: 160625162_160625282_3606_3pUTR_ENSG00000136536_ENST00000259050|human|control|control (ssRNA)
RNA: GGGAGUUCUACAGUCCGACGAUCAAAACUACCACCCUUAAAUUUUAUAUUUUUGCUUUAAGACAGACAAUGCAAAGGUAACUGGCAAGAGGUGAGCAAAUGUUUUAGAACAUUUAUAUUAUUGCUUAAAAUGAGAUUUGAAAUCAACAGAGGAUUGAGCAUCA
B17: chr7:90019490:90019491:+_ENSMUSG00000057706_ENSMUST00000082237|mus_mus|FALSE|FALSE (ssRNA)
RNA: GGGAGUUCUACAGUCCGACGAUCUCCGUCACAAUCGUGUGAUUAUUAAAAUAAUACAGUGUUCUUUGCCAUAAGGCCAUACUAAAAAUAAAAAGAUUUAACCCAGCUACAAAAAAGUUCACUGAACUUAAAUUAAAAUACUUGCAACAGAGGAUUGAGCAUCA
B18: chr7:56126341:56126342:+_ENSG00000146731_ENST00000540286|hu_mus|hu_hu_hu_mus_True|8_78 (ssRNA)
RNA: GGGAGUUCUACAGUCCGACGAUCCAUGUUUCUCCUCUUGGCUCUGCGCAGAGCUACUAUGCCUUCUUUCGCAAGGGCAUCUAAGGAAAAGGGGUCAAUCCCCUUUUGAUUAAUAACGACAAAUCCUUUAUCUGAAUCACCACACAACAGAGGAUUGAGCAUCA
B19: chr18:43483763:43483764:-_ENSMUSG00000024501_ENSMUST00000121805|mus_mus|FALSE|FALSE (ssRNA)
RNA: GGGAGUUCUACAGUCCGACGAUCUGCAGAAUCUACCUUAGUGGCCUGUCUGAUCGCAUGCAUGUAAGUGGGGGUGGGGUGGGGGUGGGGUUCAAAGAAAUUGAGAGUAUGCAAAAACAGAAACCAAAGCAAUUCAUAAAGCUACAACAGAGGAUUGAGCAUCA
B20: chr4:107545374:107545375:+_ENSMUSG00000028613_ENSMUST00000106731|mus_hu|FALSE|FALSE (ssRNA)
RNA: GGGAGUUCUACAGUCCGACGAUCUGAUGGAUAGCCACAAAGCAUAAUCAUCUUAUUUACAAAAAACAAAUGCCCCAAAACCUAAAAAAGCCCCCCCAGCAACCAAACAUCUUCUGUAAAUAUAGUUUUUAAAUGAUGAGUAAGCAACAGAGGAUUGAGCAUCA
B21: chr14:78183846:78183847:+_ENSG00000119705_ENST00000557342|hu_hu|hu_hu_hu_mus_False|18_98 (ssRNA)
RNA: GGGAGUUCUACAGUCCGACGAUCUCUCAGAAAUCUUUCUUUCUUUUAUGUUUGAGCUCCGUGCAAAGCCUUUGCUCUUUGAGCUUGAACGUGGAUCUAUGGGAGGGAAAGCACUGUAUUUUCCUGUAAUUUUUUUUUUAAAGACAACAGAGGAUUGAGCAUCA
B22: chr7:135123436:135123437:+_ENSMUSG00000030795_ENSMUST00000077609|mus_mus|FALSE|FALSE (ssRNA)
RNA: GGGAGUUCUACAGUCCGACGAUCGCCUCCGCGACCAUUUCCACCACCCCGAUUGAAGUCAGCUCGGCGGGUAGCAAAUGAAACUUUAAUAGGAUUCCCAGAGAAUUCUUUACCAUCAAACCAGUCGAUAGCUGCUUUAGCAGACAACAGAGGAUUGAGCAUCA

What follows are binders tested against T1, UNK ZnF1-3 (assay: nsRBNS (natural sequence RNA bind-n-seq); RBNS binding buffer (assumed for nsRBNS): 25 mM Tris pH 7.5, 150 mM KCl, 3 mM MgCl2, 0.01% Triton X-100, 500 ug/ml BSA, 20 U/ml SUPERase-In, 4 C; UNK is unkempt and MSI1 is Musashi-1; names of the RNAs are library labels; protein concentration not given here; high values mean tight binding).

Row | Binder | binding signal
1 | B1 | 0.764 enrichment R
2 | B2 | 1.59 enrichment R
3 | B3 | 1.03 enrichment R
4 | B4 | 0.645 enrichment R
5 | B5 | 1.19 enrichment R
6 | B6 | 0.581 enrichment R
7 | B7 | 1.19 enrichment R
8 | B8 | 1.83 enrichment R
9 | B9 | 0.827 enrichment R
10 | B10 | 1.62 enrichment R
11 | B11 | 3.89 enrichment R
12 | B12 | 1.03 enrichment R
13 | B13 | 3.77 enrichment R
14 | B14 | 1.11 enrichment R
15 | B15 | 3.64 enrichment R
16 | B16 | 8.45 enrichment R
17 | B17 | 3.65 enrichment R
18 | B18 | 0.804 enrichment R
19 | B19 | 5.48 enrichment R
20 | B20 | 2.81 enrichment R
21 | B21 | 0.693 enrichment R
22 | B22 | 1.3 enrichment R
